# A selection: hits, their analogues and other compounds. The true share with any hit is near 3.5%.
# GPR151 ag: activators of human GPR151, primary screen, cell-based, PathHunter beta-arrestin, luminescence. PathHunter beta-arrestin GPR151 cells. activation, % at 11.2 µM. 650,000 tested, 1% active. AID 1508602, 2020; in the data active = activation above about 4.9%;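 also: 0% = median of compound wells and 100% = cells with positive control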
# FBW7 activator: FBW7 E3 ligase activators, primary screen, biochemical, AlphaScreen, human. F-box/WD repeat-containing protein 7 (Homo sapiens), Q969H0. AlphaScreen FBW7–phospho-cyclin E peptide binding, activator screen. normalized activity (activation), % at 26.1 µM. 650,000 tested, 0.13% active. AID 1259310, 2017; in the data active = normalized activity above about 1.9%;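 also: purified mutant Fbw7 with reduced substrate affinity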
# TEAD-YAP block: TEAD-YAP interaction inhibition, primary screen, TEAD-YAP interaction inhibitor project, luminescence, HEK-TIYL cells. TEAD-Gal4/YAP UAS-luciferase luminescence. inhibition, % at 9.12 µM. 640,000 tested, 1.4% active; in the data active = inhibition above about 32%;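 also: 0% = median of test compound wells and 100% = reference inhibitor wells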
# MITF inh: MITF inhibitors, primary screen, biochemical, AlphaScreen, human. Microphthalmia-associated transcription factor (Homo sapiens), O75030. AlphaScreen MITF homodimerization, bead proximity signal. inhibition, % at 2.6 µM. 650,000 tested, 0.91% active. AID 1259374, 2018; in the data active = inhibition above about 50%;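 also: 0% = vehicle wells with protein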
# Target sequence (O75030 whole entry, looked up): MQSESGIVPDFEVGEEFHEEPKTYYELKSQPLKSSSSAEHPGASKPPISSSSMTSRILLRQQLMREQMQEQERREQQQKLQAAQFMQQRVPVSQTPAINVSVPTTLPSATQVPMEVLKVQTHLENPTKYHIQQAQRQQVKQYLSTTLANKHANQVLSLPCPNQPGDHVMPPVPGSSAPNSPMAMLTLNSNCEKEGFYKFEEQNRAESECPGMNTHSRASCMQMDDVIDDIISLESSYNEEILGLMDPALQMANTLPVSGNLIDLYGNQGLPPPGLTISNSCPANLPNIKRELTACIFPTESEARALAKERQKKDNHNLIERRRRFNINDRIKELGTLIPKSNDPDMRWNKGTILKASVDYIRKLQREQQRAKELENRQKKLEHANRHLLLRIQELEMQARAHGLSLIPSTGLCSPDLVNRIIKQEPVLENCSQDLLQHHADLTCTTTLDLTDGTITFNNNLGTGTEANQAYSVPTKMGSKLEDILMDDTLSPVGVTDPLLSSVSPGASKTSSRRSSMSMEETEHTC
# * hit, by the source's call.
SMILES,GPR151 ag,FBW7 activator,TEAD-YAP block,MITF inh
Cc1ccc(-c2cccc3cnc(Nc4ccc(C(=O)NC5CC5)cc4)nc23)cn1,-1,0,64*,-4
Cc1ccc(N/C(=N/S(=O)(=O)c2cccs2)c2ccccc2)cc1F,1,0,40*,-7
Cc1ccc(-n2nc3cc(C)c(N)cc3n2)cc1,-1,0,37*,-11
Cc1ccccc1CSc1nc(=O)n(CCCO)c2c1CCCC2,-1,0,-1,-4
OCC1CCCN1c1cc(NCCc2ccc(O)cc2)ncn1 (stereo not given),-1,0,48*,10
O=C(O)CN1C(=O)SC(Nc2cccc(C(=O)O)c2)C1=O (stereo not given),-9,0,-3,1
N#Cc1cc([N+](=O)[O-])cc2c1C=Cc1ccccc1O2,0,0,0,18
NC(=O)c1cc(F)ccc1Nc1ccnc(Nc2ccc(N3CCOCC3)cc2)c1,4,0,18,17
O=C1CC(N2CCCC2)C(=O)N1c1ccc(Cl)cc1 (stereo not given),0,0,1,-2
CC(=O)NC1=NC(=O)/C(=C/c2ccc(-c3ccccc3C(=O)O)o2)S1,0,0,-1,17
COc1cccc(/C=N/NC(=O)c2cc(-c3cccc([N+](=O)[O-])c3)n[nH]2)c1O,0,0,72*,11
O=C1Nc2ccc(I)c3cccc1c23,4,0,3,-14
CC(=O)c1ccc(Sc2nnnn2-c2ccccc2)c([N+](=O)[O-])c1,-2,0,33*,4
O=C(Nc1cc(C(=O)N2CCOCC2)ccc1N1CC2CC(C1)c1cccc(=O)n1C2)c1ccc(F)cc1 (stereo not given),0,0,30,5
COc1ccc(Br)cc1/C=N/NC(=O)CSc1ncccn1,-2,0,-2,19
Cc1nc2ccccc2n1CC1CCN(CC(=O)Nc2ccc(F)cc2F)CC1,-1,0,55*,-7
NNC(=O)/C(=C\c1cccs1)NC(=O)c1ccccc1,0,0,33*,2
COc1cc(C(=O)N2CCN(c3cccc(Cl)c3)CC2)cc(OC)c1OC,1,0,52*,3
Cc1ccc(C(=O)/C=C/Nc2ccc(F)cc2F)o1,-1,0,61*,-13
COc1cc(Nc2nc(Nc3cnccn3)nc3nc[nH]c23)cc(OC)c1OC,2,4.5*,34*,1
CCC(C)NC(=O)CSc1nc(NCCc2ccc(OC)c(OC)c2)c2ccccc2n1 (stereo not given),-1,0,-2,-5
O=C(Nc1ccc(N2CCOCC2)cc1)c1csc(Nc2ccncn2)n1,1,0,-15,33
COC(=O)c1cnn2c(C)c(Cc3ccc(C)cc3)c(C)nc12,1,0,43*,5
FC(F)(F)c1cccc(CNc2nc(Nc3ccccc3)nc3c2ncn3-c2ccsc2)c1,3,0,-2,8
Cc1ccc(NNC(=O)Cc2ccccc2)cc1,0,0,-5,1
SMILES,GPR151 ag,FBW7 activator,TEAD-YAP block,MITF inh
Cc1ccc(C(=O)NCCOc2ccccc2)cc1,-6,0,73*,3
Oc1ccc(CCNc2nc(Nc3cnccn3)nc3c2ncn3C2CCCCC2)cc1,0,0,40*,-7
Cc1ccsc1C(=O)NNC(=O)c1cc(C)n(-c2ccc(F)cc2)c1C,-2,0,65*,-14
COc1cccc(C2=CC(c3ccccc3F)n3nnnc3N2)c1 (stereo not given),1,0,44*,15
CCc1ccccc1NC(=O)C(=O)NCCOC,0,0,8,-25
CC(=O)Nc1cccc(-c2cnc3c(NCC4CC4)nccn23)c1,-1,-1,80*,7
Nc1ccc(-c2cnc3c(Nc4ccc5[nH]ccc5c4)nccn23)cc1,0,0,69*,9
O=C(C1CC1)N(Cc1ccco1)c1nc2c(F)cccc2s1,-1,1,4,17
COc1ccccc1N=c1scc(-c2ccc3c(c2)NC(=O)CO3)n1CC1CCCO1 (stereo not given),4,1,1,26
CC(C)(C)c1ccc(C(=O)Nc2ccc3oc(-c4ccc(C(C)(C)C)cc4)nc3c2)cc1,1,0,-7,9
CCN1/C(=C/c2c3ccccc3cc[n+]2CC)C=Cc2ccccc21,1,0,89*,22
O=[N+]([O-])c1cccc(C(Nc2ccccn2)c2ccc3cccnc3c2O)c1 (stereo not given),-1,0,79*,14
O=C(c1ccc(S(=O)(=O)c2ccc(Br)cc2)c([N+](=O)[O-])c1)N1CCCCC1,-1,0,37*,9
